Consider nine compounds from PubChem BioAssay (NCI).

This is part of a sample that, as a whole, favours compounds with a hit. Of some 83,000 tested, about 20% had one in any assay.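 Cells were grown in 96-well plates and exposed to the test compound at a single concentration for 48 hours; results are reported as percent growth, with values below 10 considered active.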 A number with no mark means an inactive call. Active and inactive are the calls of the source.

Among the test systems are HCT-15 colon; HT29 colon; SNB-75 CNS; SNB-19 CNS; U251 CNS; PC-3 prostate; SK-MEL-5 melanoma; UACC-62 melanoma; LOX IMVI melanoma; SK-MEL-28 melanoma; EKVX NSCLC; SN12C renal; UO-31 renal; TK-10 renal; ACHN renal; CAKI-1 renal; A498 renal; MOLT-4 leukemia; CCRF-CEM leukemia.
Holding throughout (test): NCI-60 one-dose screen, 48 h (100 = growth as untreated, 0 = no growth, -100 = all killed)
Common to all, as to details: 10 µM unless noted

As for `COc1cc2nccc(Oc3ccc(NC(=O)Nc4cc(C)on4)c(Cl)c3)c2cc1OC`, the growth with HCT-15 colon was 18.3%; in the assay on HT29 colon it was -9.07% (active); in the assay with SNB-75 CNS, -6.16% (active); with SNB-19 CNS, 32.8%; in the assay on U251 CNS, 28.2%; with PC-3 prostate, 21.1%. Also, the growth in the assay with SK-MEL-5 melanoma was -19.7% (active); in the assay with UACC-62 melanoma, 11.5%; with LOX IMVI melanoma, -2.96% (active); in the assay on SK-MEL-28 melanoma, 23.2%; in the assay with EKVX NSCLC it was 37.6%; with SN12C renal, 11.6%. Besides, the growth was -15.3% (active) with UO-31 renal; -15.8% (active) with TK-10 renal; 13.7% with ACHN renal; 2.09% (active) in the assay with CAKI-1 renal; -35.9% (active) in the assay with A498 renal; 7.51% (active) with MOLT-4 leukemia.

Turning to `COc1cc2c(c(OC)c1)C1c3ccccc3NC(=O)N1CC2` (stereo unspecified), the growth with HCT-15 colon is 18%; in the assay with HT29 colon it was 6.37% (active); in the assay on SNB-75 CNS, 7.13% (active); in the assay on SNB-19 CNS it was 44.7%; in the assay with U251 CNS it was 16.8%; in the assay on PC-3 prostate it was 22.6%. The growth in the assay with SK-MEL-5 melanoma was 15.7%; with UACC-62 melanoma, 15.6%; in the assay on LOX IMVI melanoma, 41.3%; in the assay with SK-MEL-28 melanoma, 49.8%; in the assay on EKVX NSCLC it was 42.1%; in the assay on SN12C renal it was 39%. Further, the growth in the assay with UO-31 renal was 36.8%; in the assay with TK-10 renal, 49.5%; in the assay with ACHN renal it was 44.9%; in the assay with CAKI-1 renal, 34.3%; in the assay with A498 renal, -7.8% (active); with CCRF-CEM leukemia it was 10.7%. In addition, the growth with MOLT-4 leukemia was 30.6%.

For `CN1CCC(CNc2ccc3ncc(-c4cccc(OC(F)(F)F)c4)n3n2)CC1`, the growth in the assay on HCT-15 colon was -35.2% (active); in the assay with HT29 colon, -46.1% (active); with SNB-75 CNS it was -75.1% (active); with SNB-19 CNS, -48.6% (active); in the assay with U251 CNS, -89.2% (active); with PC-3 prostate, -20.6% (active). The growth is -99.1% (active) with SK-MEL-5 melanoma; -95% (active) with UACC-62 melanoma; -83.5% (active) with LOX IMVI melanoma; -86.4% (active) in the assay with SK-MEL-28 melanoma; 4.31% (active) in the assay on EKVX NSCLC; -81.2% (active) with SN12C renal. In addition, the growth with UO-31 renal was -95.1% (active); with TK-10 renal, -4.7% (active); in the assay with ACHN renal it was -54.7% (active); with CAKI-1 renal, -62.8% (active); in the assay on A498 renal, -79.8% (active); with CCRF-CEM leukemia, -5.49% (active). Besides, the growth with MOLT-4 leukemia was -5.02% (active).

`O=C(COc1cccc(/C=C2\Cc3ccc(Cl)cc3C2=O)c1)Nc1nccs1`: the growth with HCT-15 colon is 91.9%; with HT29 colon, 102%; in the assay with SNB-75 CNS it was 76.6%; with SNB-19 CNS it was 85.9%; in the assay on U251 CNS it was 96.7%; with PC-3 prostate, 88%. In addition, the growth was 93.1% in the assay with SK-MEL-5 melanoma; 84.2% in the assay on UACC-62 melanoma; 78% with LOX IMVI melanoma; 124% in the assay on SK-MEL-28 melanoma; 98.1% with EKVX NSCLC; 89.3% in the assay with SN12C renal. For the same compound, the growth in the assay on UO-31 renal was -68% (active); in the assay on TK-10 renal, 142%; in the assay with ACHN renal it was 91.8%; with CAKI-1 renal, 78.2%; with A498 renal it was 98.3%; in the assay with CCRF-CEM leukemia, 77.1%. In addition, in the assay on MOLT-4 leukemia, the growth was 37.3%.

As to `CC(C)(C)c1nc(-c2cccc(NS(=O)(=O)c3c(F)cccc3F)c2F)c(-c2ccnc(N)n2)s1`, the growth in the assay with HCT-15 colon is 90.8%; in the assay with HT29 colon it was 8.76% (active); in the assay with SNB-75 CNS, 107%; in the assay with SNB-19 CNS, 111%; with U251 CNS, 113%; with PC-3 prostate, 100%. The growth with SK-MEL-5 melanoma was 61.1%; in the assay on UACC-62 melanoma it was 30.9%; with LOX IMVI melanoma, 24.5%; in the assay on SK-MEL-28 melanoma, 37.1%; with EKVX NSCLC, 97.7%; with SN12C renal it was 80.1%. The growth with UO-31 renal was 37.1%; in the assay with TK-10 renal, 65.2%; with ACHN renal it was 59.3%; in the assay on CAKI-1 renal, 56.4%; in the assay with A498 renal, 135%; in the assay with MOLT-4 leukemia, 39.4%.

For `COc1cc(NCCCN)c2ncccc2c1`, the growth in the assay with HCT-15 colon was 100%; with HT29 colon, 75.6%; in the assay with SNB-75 CNS it was 87.5%; in the assay with SNB-19 CNS, 87.5%; in the assay on U251 CNS, 83.2%; with PC-3 prostate, 82.2%. Besides, the growth with SK-MEL-5 melanoma was 81.5%; in the assay on UACC-62 melanoma, 86.8%; with LOX IMVI melanoma, 61.8%; in the assay with SK-MEL-28 melanoma, 83.4%; with EKVX NSCLC, 105%; with SN12C renal, 84.7%. The growth is 63.4% in the assay on UO-31 renal; 84.8% with TK-10 renal; 97.2% with ACHN renal; 97.2% in the assay on CAKI-1 renal; 56.9% in the assay on A498 renal; 91.5% in the assay with MOLT-4 leukemia.

Take `NC1=Nc2cc(OCCCN3Cc4ccccc4C3)c(OCC3CC3)cc2C12CCCC2`: the growth in the assay with HCT-15 colon was 25.1%; with HT29 colon, 5.45% (active); in the assay on SNB-75 CNS it was 60.3%; in the assay on SNB-19 CNS it was 82.4%; with U251 CNS, 49.5%; with PC-3 prostate, 45.4%. Moreover, the growth in the assay with SK-MEL-5 melanoma was -11% (active); with UACC-62 melanoma it was 45.7%; with LOX IMVI melanoma it was 8.85% (active); in the assay with SK-MEL-28 melanoma, -44% (active); in the assay on EKVX NSCLC it was 72.6%; in the assay on SN12C renal, 77.6%. The growth was 42.1% in the assay on UO-31 renal; 78.4% in the assay with TK-10 renal; 83.1% in the assay with ACHN renal; 49.9% in the assay with CAKI-1 renal; 68.4% with A498 renal; 37% in the assay on CCRF-CEM leukemia. In the assay on MOLT-4 leukemia, the growth is 44.2%.

Take `Clc1ccc(Nc2nccc(Nc3ccc4[nH]ncc4c3)n2)cc1`: the growth was 40.5% in the assay with HCT-15 colon; 16.6% in the assay on HT29 colon; 67.6% with SNB-75 CNS; 78.1% with SNB-19 CNS; 58.8% with U251 CNS; 24.9% with PC-3 prostate. Also, the growth is 25.9% with SK-MEL-5 melanoma; 33.5% in the assay on UACC-62 melanoma; 44.9% with LOX IMVI melanoma; 80% in the assay with SK-MEL-28 melanoma; 66.7% in the assay with EKVX NSCLC; 51.6% with SN12C renal. Also, the growth with UO-31 renal was 17.4%; in the assay on TK-10 renal, 61.6%; in the assay with ACHN renal, 47.4%; with CAKI-1 renal it was 52.3%; with A498 renal it was 39.1%; with MOLT-4 leukemia, 23%.

In the case of `Cn1cc(-c2[nH]c3cc(NC(=O)[C@H](N)C4CCCCC4)cc4c3c2C=NNC4=O)cn1`, the growth was 20.1% in the assay on HCT-15 colon; -11.1% (active) with HT29 colon; -70.2% (active) in the assay with SNB-75 CNS; -24.4% (active) in the assay with SNB-19 CNS; -83.3% (active) in the assay on U251 CNS; 7.2% (active) with PC-3 prostate. Further, the growth with SK-MEL-5 melanoma is -36.6% (active); with UACC-62 melanoma, 26.1%; in the assay on LOX IMVI melanoma, -73.4% (active); with SK-MEL-28 melanoma it was -70% (active); in the assay with EKVX NSCLC, 33.1%; in the assay with SN12C renal, -11.5% (active). The growth in the assay on UO-31 renal was -13.6% (active); in the assay with TK-10 renal it was 17.1%; in the assay with ACHN renal it was 4.51% (active); in the assay with CAKI-1 renal it was 9.72% (active); in the assay on A498 renal it was -43.7% (active); in the assay on MOLT-4 leukemia, -36.8% (active).
